In general, AC50 refers to the concentration giving half of the maximal activity seen.

Where “and” joins values, the source holds several entries; their conditions need not be identical. Equal values may be shown once. Inconclusive results are not listed. Where a structure was tested more than once in an assay, its records may differ in their call. Calls of active or inactive are those of the source. The calls were made as follows: active = hit-call score of the fitted dose curve at least 0.9, where 1 is the maximum; inconclusive = response in the unintended direction; inactive = score below 0.9.

In PubChem BioAssay (EPA / NIEHS) one finds AC50 and outcome data, which are given here for 38 compounds.

Peroxisome proliferator-activated receptor gamma (Homo sapiens), sequence (P37231 whole entry, looked up): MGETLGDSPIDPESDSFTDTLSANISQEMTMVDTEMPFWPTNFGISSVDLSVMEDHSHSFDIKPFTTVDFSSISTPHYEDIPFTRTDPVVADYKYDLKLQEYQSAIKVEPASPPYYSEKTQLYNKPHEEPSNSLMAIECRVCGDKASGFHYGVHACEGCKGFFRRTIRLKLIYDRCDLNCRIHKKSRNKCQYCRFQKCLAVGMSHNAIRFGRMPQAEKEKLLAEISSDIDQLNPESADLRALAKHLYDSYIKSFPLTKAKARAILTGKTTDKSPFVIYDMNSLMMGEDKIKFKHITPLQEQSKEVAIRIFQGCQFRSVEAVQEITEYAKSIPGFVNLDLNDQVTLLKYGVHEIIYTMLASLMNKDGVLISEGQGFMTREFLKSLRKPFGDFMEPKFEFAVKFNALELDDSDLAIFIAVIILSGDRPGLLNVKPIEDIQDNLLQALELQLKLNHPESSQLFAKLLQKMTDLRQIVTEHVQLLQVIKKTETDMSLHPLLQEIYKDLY

This assay deals with Peroxisome proliferator-activated receptor gamma (Homo sapiens) (UniProt P37231). As to the kind of experiment: ATG_PPARg_TRANS: Attagene TRANS-FACTORIAL HepG2 Assay for human Peroxisome Proliferator-activated Receptor-gamma (PPARg) (AID 2283007). Here is the method:
ATG_TRANS is a cell-based, multiplexed-readout assay that uses HepG2, a human liver cell line, with measurements taken at 24 hours after chemical dosing in a 24-well plate.ATG_PPARg_TRANS is one of 30 assay component(s) measured or calculated from the ATG_TRANS assay. It is designed to make measurements of mRNA induction, a form of inducible reporter, as detected with fluorescence intensity signals by Reverse transcription polymerase chain reaction (RT-PCR) and Capillary electrophoresis technology.Data from the assay component ATG_PPARg_TRANS was analyzed into 1 assay endpoint. This assay endpoint, ATG_PPARg_TRANS, was analyzed in the positive analysis fitting direction relative to DMSO as the negative control and baseline of activity. Using a type of inducible reporter, measures of mRNA for gain-of-signal activity can be used to understand the reporter gene at the transcription factor-level as they relate to the gene PPARG. Furthermore, this assay endpoint can be referred to as a primary readout, because this assay has produced multiple assay endpoints where this one serves a reporter gene function. To generalize the intended target to other relatable targets, this assay endpoint is annotated to the nuclear receptor intended target family, where the subfamily is non-steroidal.
Human liver HepG2 cells are transiently transfected with multiple reporter transcription units (MRTUs) in 6-well plates using FuGene 6 reagent (Roche; 3 ml FuGene/1 mg DNA). The MRTU constructs are regulated by a cis-regulating element (promoter). […] A major difference between the CIS and TRANS system is that in CIS activities of endogenous TFs are measured, whereas the TRANS assay evaluates changes in activities of exogenous, chimeric NR-Gal4 proteins. […] At the end of 24 hour incubation, total RNA was isolated using TriZol reagent (Invitrogen). The isolated RNA is then reverse-transcribed using oligo(dT) primer and Mo-MLV reverse transcriptase (Invitrogen) with DNAse I (Ambion) treatment for 30 min. The one-tenth of the produced cDNA was amplified by PCR using Taq DNA polymerase (Invitrogen) and two reporter sequence-specific primers. The PCR products were fluorescently labeled by primer extension with 6-arboxyfluorescein (6-FAM) 5'-labeled reporter sequence-specific primer (2 min at 95 C, 20 s at 68 C and 10 min at 72 C) and these products were digested with 5U of HpaI (New England Biolabs) for 2h at 37 C. The fragments were purified using Qiaquick PCR columns (Qiagen), analyzed on an ABI 3130xL genetic analyzer (Applied Biosystems) with peak positions identified by using a set of X-rhodamine (ROX)-labeled MapMarker1000 molecular weight standards (BioVentures). The raw capillary electrophoresis data was processed using Attagraph software (Attagene).
For the compound `NC(=O)c1nc(-c2cccc(-c3cc(F)ccc3OCC(F)(F)C(F)(F)F)c2)n[nH]1`, the half-maximal activity concentration (AC50) is 13 µM (active).
`CC(=O)N1CCN(c2ccc(OC[C@H]3CO[C@](Cn4ccnc4)(c4ccc(Cl)cc4Cl)O3)cc2)CC1`: the compound was called inactive.
Regarding `CCCCOC(=O)CC(CC(=O)OCCCC)(OC(C)=O)C(=O)OCCCC`, the AC50 was 16.2 µM (active) and 8.69 µM (active).
On to `CCCCOC(=O)c1ccc(O)cc1`, for which the half-maximal activity concentration (AC50) was 39.9 µM (active) and 54 µM (active) and 27.3 µM (active); the compound was classed as inactive.
Take `O=C=NCCCCCCN=C=O`: the call was inactive.
Consider `Clc1cc(Cl)c2c(c1)N=C1CCCCCN1C2`, for which the AC50 was 16.1 µM (active).
Turning to `NCc1cccc(C2CCN(C(=O)c3ccc(C#Cc4ccccc4F)o3)CC2)c1`, the AC50 is 1.33 µM (active).
As for `CCOC(=O)O[C@H](C)OC(=O)c1ccc2c(c1)cc(C(=O)NC1CCN(C(C)C)CC1)n2Cc1cc(-c2ccc(Cl)s2)on1`, the compound was called inactive.
`C[C@]12CC[C@@H]3c4ccc(O)cc4CC[C@H]3[C@@H]1CC[C@H]2O`: the compound was classed as inactive.
In the case of `Cc1ccc2oc(CN(Cc3ccccc3)C(=O)Nc3c(F)cc(F)cc3F)c(-c3ccc(Cl)cc3)c2c1`, the result was inactive.
On to `O=c1[nH]sc2ccccc12`, for which the call was inactive.
With `c1ccc2n[nH]nc2c1`, the compound was classed as inactive.
Regarding `CCCCCCCCOC(=O)c1cc(O)c(O)c(O)c1`, the AC50 is 39.8 µM (active).
Consider `c1ccc(C[n+]2cccc3ccccc32)cc1`, for which the compound was called inactive.
On to `CC(C)(C)c1cc(/C=C2\SC(N)=NC2=O)cc(C(C)(C)C)c1O`, for which the AC50 was 6.79 µM (active).
Consider `Oc1ccccc1`, for which the compound was classed as inactive.
In the case of `O=C(O)c1ccccc1C(=O)OCc1ccccc1`, the compound was classed as inactive.
Same read-out and setting: under `Cc1cccc2ccccc12` stands “inactive”.
On to `Oc1ccc2ccccc2c1`, for which the result was inactive.
Regarding `COc1cc(C(=O)NC2CCN(C)CC2)ccc1Nc1ncc2c(n1)N(C1CCCC1)CC(F)(F)C(=O)N2C`, the compound was called inactive.
`Cc1cc2c(cc1C(F)(F)F)N(C(=O)Nc1ccc(Oc3cccnc3C)nc1)CC2`: the compound was classed as inactive.
On to `CC(C)(O)c1ccc(CNC(=O)c2cccnc2Oc2ccc3nonc3c2)cc1`, for which the AC50 is 27 µM (active).
In the case of `Cc1cn([C@H]2C[C@H](N=[N+]=[N-])[C@@H](CO)O2)c(=O)[nH]c1=O`, the result was inactive.
On to `CC[C@H](NC(=O)c1cc(F)ccc1NS(=O)(=O)c1cccc2cccnc12)c1ccccc1`, for which the AC50 was 13.1 µM (active).
On to `O=C1O[C@H]([C@@H](O)CO)C(O)=C1O`, for which the compound was called inactive.
In the case of `CC(O)CC(C)(C)O` (stereo not given), the result was inactive.
Consider `CN(C)c1ccc(C(=C2C=CC(=[N+](C)C)C=C2)c2ccc(N(C)C)cc2)cc1`, for which the AC50 is 16.8 µM (active).
Same read-out and setting: as for `CC(C)(C)c1csc(-c2cc3cc(OCc4ccccc4CC(=O)O)ccc3o2)n1`, the figure is 1.51 µM (active).
As for `CN1C(=O)N(c2ccccc2Br)Cc2cnc(Nc3ccc4c(c3)OCC(CO)O4)nc21` (stereo not given), the compound was classed as inactive.
Turning to `CCCCCc1ccc(N)cc1`, the call was inactive; the AC50 was 100 µM (active) and 34 µM (active).
As for `COc1ccc2cc(S(=O)(=O)N[C@H](CC(=O)N[C@H](Cc3ccc(CN4[C@H](C)CCC[C@@H]4C)cc3)C(=O)N(C)C(C)C)c3ccc4c(c3)OCO4)ccc2c1`, the result was inactive.
As to `CCCCCCCCCCCO`, the AC50 is 62.9 µM (active).
`OC12N=C(c3ccccc3)SC1Cc1cc(Cl)ccc12` (stereo not given): the AC50 is 0.03 µM (active).
In the case of `CCCCCCCCCC(=O)O`, the AC50 was 29.2 µM (active) and 12.3 µM (active).
Take `O=C1CCC(C2CCCCC2)CC1`: the AC50 is 27.6 µM (active) [middle of 4 runs].
In the case of `Cc1cc(F)ccc1-c1cc(N2CC[C@@H](O)[C@H]2CO)ncc1N(C)C(=O)C(C)(C)c1cc(C(F)(F)F)cc(C(F)(F)F)c1`, the outcome was inactive.
With `CCN(Cc1cccnc1)C(=O)c1cccc(Cl)c1[C@]1(C)C(=O)N(Cc2ccc(OC)cc2OC)c2ccc(Cl)cc21`, the compound was classed as inactive.
Turning to `Cc1c2ccccc2c(C)c2c1ccc1ccccc12`, the concentration at half-maximal activity (AC50) was 24.1 µM (active).
